Luc counter: blocks Kinase-Glo luciferase, a counter-screen artifact; Q27757; Kinase-Glo luciferase, ATP luminescence, 8 min; Potency, µM (series often up to 38.3 µM), without a hit: at the highest dose activity change, negative = inhibition, usual class: inhibitors; 0.28% of 200,000 active; AID 1379; note: nearly all actives have a fitted effect of over 60% in size
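Compound is pinned into ATP-containing buffer (10 uM ATP, imidazole pH 7.2, 7 mM MgCl2). Kinase-Glo luciferase reagent is then added. Light output is recorded following an 8-min room-temperature incubation.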
NPSR antag: blocks cAMP signaling of the human neuropeptide S receptor; Q6W5P4; CHO-NPSR cells, cAMP TR-FRET, antagonist mode; Potency, µM (doses to about 38.3 µM), inactives show top-dose activity change, negative = inhibition, actives largely listed as inhibitors; 1% of 220,000 active; AID 1461; note: nearly all actives have a fitted effect of over 50% in size
Tau fluor cs: counter-screen for tau fibril formation inhibitors; Potency, µM (top dose mostly 57.7 µM), for inactives: at the highest dose activity change, negative = decrease; 0.93% of 280,000 active; tau K18 P301L Alexa594 fluorescence, heparin fibrillization; note: nearly all actives have a fitted effect of over 55% in size
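Human K18 P301L tau (15 uM unlabeled plus 0.24 uM Alexa 594-labeled, final) in 100 mM sodium acetate pH 7 was mixed with compound and 20 uM heparin and incubated 6 hr at 37 C.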
Tau fibril ThT: tau fibrillization inhibition (ThT binding); P10636; AID 1460; recombinant tau K18 P301L (four-repeat tau fragment), heparin-induced fibrillization, ThT fluorescence; 2.1% of 270,000 active; Potency, µM (top dose mostly 57.4 µM), for inactives: at the highest dose activity, negative = inhibition, most hits filed as inhibitors; note: nearly all actives have a fitted effect of over 55% in size
Target sequence (P10636 561-689 P618L limits assumed): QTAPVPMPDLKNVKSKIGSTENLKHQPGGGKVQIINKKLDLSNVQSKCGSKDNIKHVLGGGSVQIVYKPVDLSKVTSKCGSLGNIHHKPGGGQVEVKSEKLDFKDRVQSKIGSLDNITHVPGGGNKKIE
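K18 P301L tau (15 uM + 0.24 uM Alexa 594-tagged), heparin 20 uM, NaOAc pH 7, 6 h 37 C; ThT 30 uM, 1 h RT, ex 450/em 510 nm.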
Tau fibril FP: inhibitors of human tau fibril formation; P10636; K18 P301L tau heparin fibrillization, Alexa594 FP, 6 h; Potency, µM (series often up to 57.7 µM), for the others: at the top dose activity, negative = inhibition, most hits filed as inhibitors; 0.39% of 280,000 active; AID 1468; note: nearly all actives have a fitted effect of over 55% in size
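Read-out: fluorescence polarization of Alexa 594-labeled tau (0.24 uM), 555 nm excitation, 632 nm emission. Mixtures held 15 uM unlabeled K18 P301L, compound and 20 uM heparin, pH 7 acetate buffer, incubated 6 hr at 37 C.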
Numbers without * were called inactive; [ ] = dose if it differs, or a comment. Rows were chosen to be rich in hits. Some 3.3% of all compounds tested hit in one or more screens of this group. Calls come from the whole dose curve; as a rule, active = well fitted curve in the direction sought with a large enough effect; inconclusive = small, poorly fitted or top-dose-only effect, or another doubt; inactive = no such curve, though single readings can be large; an effect the other way counts as inactive or inconclusive. % is set by controls: 0 for no effect and ±100 for the full control effect; potency is the fitted concentration of half-maximal effect.

Cc1nc(C(F)(F)F)ccc1C(=O)N1CCCCC1 was read as NPSR antag -10%, Tau fluor cs -10%, Tau fibril ThT -10% and Tau fibril FP 1%.
Cc1ccsc1/C=C/C1=Cc2c(sc(NC(=O)CSc3n[nH]c(N)n3)c2C#N)C(C)(C)C1 was read as Luc counter -1%, NPSR antag -27%[46.1 µM], Tau fluor cs inconclusive, Tau fibril ThT 16µM* and Tau fibril FP -13%.
`CNC(=S)N(CCc1c(C)[nH]c2ccc(C)cc12)Cc1cccs1` gave Luc counter 1%, NPSR antag -47%, Tau fluor cs 20µM*[quencher], Tau fibril ThT inconclusive and Tau fibril FP 6%.
Screening CCCOc1ccc(CNC(=O)c2cc3oc4ccccc4c3n2C)cc1 returned Tau fluor cs -23%, Tau fibril ThT -11% and Tau fibril FP -11%.
For Cc1cc(C(F)(F)F)n(-c2nc(C(=O)NNS(=O)(=O)c3ccccc3[N+](=O)[O-])cs2)n1 the results were Luc counter 0%, NPSR antag 44%, Tau fluor cs -5%, Tau fibril ThT inconclusive and Tau fibril FP 1%.
Screening COc1ccc(NC(=O)N2CCN(c3ccc([N+](=O)[O-])cc3)CC2)cc1OC returned Luc counter 2%, NPSR antag -14%, Tau fluor cs -23%, Tau fibril ThT 8.9µM* and Tau fibril FP -4%.
O=C(N/N=C/c1ccccc1Cl)c1nc2ccc([N+](=O)[O-])cc2c(=O)[nH]1 was read as Luc counter -2%, NPSR antag -38%, Tau fluor cs inconclusive, Tau fibril ThT 10µM* and Tau fibril FP 1%.
For CCOC(=O)N1CCC(N2Cc3cccc(C(=O)Nc4cccc(F)c4)c3C2=O)CC1 the results were Luc counter 1%, NPSR antag -53%, Tau fluor cs 4µM*[quencher], Tau fibril ThT inconclusive and Tau fibril FP inconclusive.
`CCOc1ccccc1/C=N/NC(=O)c1cccc(S(=O)(=O)N(CC)CC)c1` gave Luc counter 0%, NPSR antag -14%, Tau fluor cs -19%, Tau fibril ThT -10% and Tau fibril FP -2%.
For CCCN(C(=O)Cn1cnc2onc(-c3ccc(F)cc3)c2c1=O)c1cccc(Cl)c1 the results were Tau fluor cs -11%, Tau fibril ThT 6% and Tau fibril FP -14%.
Screening Cc1cc(C)c2c(CC(=O)N3CCN(c4cccc(Cl)c4)CC3)coc2c1 returned Tau fluor cs -19%, Tau fibril ThT inconclusive and Tau fibril FP 3%.
`Cc1cc(C)n2nc(CC#N)c(C#N)c2n1` gave Luc counter -1%, NPSR antag 16%, Tau fluor cs 6%, Tau fibril ThT -3% and Tau fibril FP 3%.
CO[C@H]1COC(=O)CCC[C@H](C)[C@@H](OC)COC(=O)C/C=C\[C@@H]1C was read as Tau fluor cs -11%[11.6 µM], Tau fibril ThT -6%[11.5 µM] and Tau fibril FP -3%[11.6 µM].
For CCCc1cc(=O)n2[nH]c(C)c(-c3ccccc3)c2n1 the results were NPSR antag 1%[46.1 µM], Tau fluor cs 6%, Tau fibril ThT -4% and Tau fibril FP 4%.
For CCOc1ccccc1CN1CCc2nc(N3CCN(c4ccccc4F)CC3)ncc2C1 the results were Tau fluor cs -6%, Tau fibril ThT inconclusive and Tau fibril FP 2%.
CCN1CCN(Cc2ccc(NC(=O)c3cc(NC(=O)c4ccc5n[nH]nc5c4)cc(OC)c3)cc2C(F)(F)F)CC1 was read as NPSR antag 13%, Tau fluor cs -29%, Tau fibril ThT 11% and Tau fibril FP inconclusive.
`CCOC(=O)C1=C(C)OC(N)=C(C#N)C1c1cc2c(cc1[N+](=O)[O-])OCO2` (stereo not drawn) gave Luc counter -2%, NPSR antag -19%, Tau fluor cs inconclusive, Tau fibril ThT 28µM* and Tau fibril FP inconclusive.
Screening CCc1ccc2c(c1)C1(NN=C(c3cccc4ccccc34)S1)C(=O)N2 (stereo not drawn) returned Luc counter -1%, NPSR antag 6%[46.1 µM], Tau fluor cs inconclusive, Tau fibril ThT 16µM* and Tau fibril FP 13%.

Screens (PubChem)
